# Screens (PubChem BioAssay)
# In the library only some 4.1% were active in any assay of this set; here they are far more common.
# tim10-1 inh: growth inhibitors of tim10-1 mutant yeast, primary screen, luminescence, uHTS; S. cerevisiae tim10-1 ts strain growth, BacTiter-Glo, 24 h; 330,000 compounds, 2.2% hits; AID 463190, 2010; inhibition, % at 20 µM;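 active = inhibition of at least 40%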;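 also: mutant grown at 25 °C; 0% = DMSO wells with yeast and 100% = wells holding no yeast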
# NALP3 yeast inh: NALP3 inflammasome inhibitors in reconstituted yeast, primary screen, luminescence, uHTS. 330,000 compounds, 0.39% hits. Yeast reconstituted NLRP3/ASC/caspase-1, beta-gal luminescence, 24 h. AID 2825, 2010. inhibition, % at 10 µM;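 active = inhibition of 50% or more; inactive = inhibition below 50%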;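 also: plate controls were induced DMSO wells for no effect and uninduced yeast grown without galactose for full effect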
# tim23-1 inh: growth inhibitors of tim23-1 mutant yeast, primary screen, luminescence, uHTS. inhibition, % at 20 µM. S. cerevisiae tim23-1 growth, BacTiter-Glo luminescence, 24 h. AID 463212, 2010. 330,000 compounds, 1.3% hits;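 active = growth inhibition of the mutant yeast at or above 50%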;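 also: temperature-sensitive mutant grown at 25 °C; plate controls were DMSO-treated mutant yeast for no effect and medium wells lacking yeast for full effect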
# PfHsp90 yeast 2: growth inhibition of PfHsp90-expressing yeast, primary screen, antimalarial PfHsp90 inhibitor project, S. cerevisiae, BacTiter-Glo luminescence, single point, set 2; BacTiter-Glo ATP, 48 h; yeast lacking PDR1 and PDR3 efflux regulators; inhibition, % at 9.4 µM; 310,000 compounds, 0.32% hits;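 active = every replicate shows inhibition above about 80%, whatever the replicate mean, limit read from the data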;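 also: 0% = DMSO neutral controls and 100% = 20 µM radicicol positive controls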
# TIM10 inh: growth inhibitors of isogenic TIM10 control yeast, primary screen, counter-screen for tim10-1 yeast inhibitor project, luminescence, uHTS. S. cerevisiae TIM10 strain growth, BacTiter-Glo luminescence, 24 h. inhibition, % at 10 µM. 330,000 compounds, 1.4% hits. AID 463195, 2010;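 active = inhibition of 40% or more at the single tested concentration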;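 also: wild-type TIM10 isogenic control strain grown at permissive 25 °C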
# NALP1 inh: NALP1 inflammasome inhibitors in reconstituted yeast, colorimetric, S. cerevisiae, triplicate retest; S. cerevisiae NALP1/ASC/caspase-1 growth, X-gal OD620, 72 h; 280,000 compounds, 0.61% hits; inhibition, % at 10 µM; in the data active = inhibition mostly above about 24%, no sharp cut-off; inactive = mostly below about 32%
# tim10-1 confirm: growth inhibitors of tim10-1 mutant yeast, confirmation, single concentration, luminescence, S. cerevisiae; AID 463213, 2010; S. cerevisiae tim10-1 ts strain growth, BacTiter-Glo, 24 h; 7,400 compounds, 56% hits; shares compounds with tim10-1 inh; inhibition, % at 20 µM;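 active = inhibition of yeast growth at or above a set limit in either of two repeat tests at 20 µM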;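 also: tim10-1 mutant grown at permissive 25 °C to find synthetic lethal compounds; 0% = DMSO yeast wells and 100% = medium wells without yeast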
# tim10 confirm: growth inhibitors of wild-type TIM10 yeast, confirmation, counter-screen for tim10-1 synthetic lethality project, single concentration, luminescence, S. cerevisiae. shares compounds with TIM10 inh. S. cerevisiae tim10 strain growth, BacTiter-Glo luminescence, 24 h. inhibition, % at 10 µM. 4,600 compounds, 63% hits;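 active = inhibition of yeast growth at or above a set limit in either of two replicates at 10 µM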;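 also: this counterscreen used the strain with wild-type TIM10; 0% = yeast with DMSO and 100% = medium wells lacking yeast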
# tim23-1 confirm: tim23-1 mutant yeast growth inhibitors, confirmation, luminescence, single concentration | shares compounds with tim23-1 inh | S. cerevisiae tim23-1 growth, BacTiter-Glo luminescence, 24 h | inhibition, % at 20 µM | 4,400 compounds, 83% hits | AID 463218, 2010;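 active = inhibition above about 39% in either of two replicate wells at 20 µM, limit read from the data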;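 also: temperature-sensitive tim23-1 mutant grown at 25 °C; 0% = DMSO wells with yeast and 100% = medium wells without yeast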
# An asterisk follows results filed as active; / = not tested or not shown.
SMILES,tim10-1 inh,NALP3 yeast inh,tim23-1 inh,PfHsp90 yeast 2,TIM10 inh,NALP1 inh,tim10-1 confirm,tim23-1 confirm,others
COCCN(C(=O)CCl)C(C(=O)NC1CCCCC1)c1ccccc1C (stereo not given),55.1*,10.9,50.4*,-1.4,46.9*,7.3,44.1*,53.2*,tim10 confirm=5.0
CCOC(=O)C1=C(N)OC2=C(C(=O)CC(C)(C)C2)C1C1CCCCC1 (stereo not given),44.8*,-18.3,55.8*,36.6,27.9,9.5,33.5*,46.1*,
CCOC(=O)c1ccc(N=Cc2nc(-c3ccccc3)oc2OC(C)=O)cc1,70.6*,8.7,57.9*,-5.5,45.4*,-13.8,54.7*,83.5*,tim10 confirm=68.1*
CCN(CC(=O)NC(C)(C)C)C(=O)CN1c2cccc3cccc(c23)S1(=O)=O,17.8,7.4,1.0,5.4,9.9,4.8,/,/,
Cc1ccc(Nc2c(O)nc[nH]c2=O)cc1,/,/,/,9.5,/,/,/,/,
O=C1c2ccccc2C(=O)c2c([N+](=O)[O-])ccc(O)c21,58.6*,9.6,58.7*,-13.0,35.0,/,37.8*,69.5*,
O=c1c2cc(Br)ccc2nc(-c2ccc(Cl)cc2)n1O,/,/,/,16.3,/,3.6,/,/,
Cc1csc2nc(O)c(C(=O)NC3CCCCCC3)c(=O)n12,41.5*,41.9,65.5*,/,30.0,/,15.6,50.9*,
COC(=O)/C(C#N)=C/c1c(Oc2cccc(C)c2C)nc2ccccn2c1=O,10.7,3.3,4.7,16.9,20.3,13.4,/,/,
S=C(NCc1ccco1)N1CCN(Cc2ccc(Cl)cc2Cl)CC1,50.9*,22.8,70.3*,-8.5,47.6*,1.7,53.5*,61.5*,tim10 confirm=43.0*
CSc1nsc(/C=C/Nc2ccc(F)cc2)c1C#N,29.3,1.7,33.5,-3.6,21.0,3.1,/,/,
COc1ccccc1C/C(N)=N/OC(=O)COc1ccc2ccccc2c1,47.9*,18.1,52.5*,14.7,55.0*,0.1,64.3*,77.0*,tim10 confirm=43.0*
CCOC(=O)C(Cc1ccccc1)NC(=O)CCc1c(C)nc2ncnn2c1C (stereo not given),14.3,-7.6,1.1,18.4,-1.8,1.7,/,/,
CC(C)=NOc1cc(NC(=O)CCl)cc([N+](=O)[O-])c1,51.6*,15.7,65.5*,-9.7,30.6,30.8,27.6,46.7*,
CCCCN(C(=O)C(C)Oc1ccc(Br)cc1)c1c(N)n(CC(C)C)c(=O)[nH]c1=O (stereo not given),10.4,10.9,6.4,5.9,5.9,/,/,/,
O=[N+]([O-])c1cccc(S(=O)(=O)N2CCN(c3ccccn3)CC2)c1,2.8,-1.2,2.0,-11.5,6.1,1.7,/,/,
COc1cc(C(C[N+](=O)[O-])c2c(-c3ccccc3)cc3ccccn23)cc(OC)c1OC (stereo not given),41.3*,20.4,54.4*,-2.1,34.4,9.5,33.3*,69.4*,
CCN(CC)c1ccc(NC(=O)c2cc(Cl)ccc2OC)cc1,42.5*,22.4,50.0*,-15.4,25.8,5.3,31.8*,43.8*,
c1ccc(-c2noc(-c3ccc4c(c3)OCO4)n2)nc1,49.5*,21.4,51.5*,68.9,34.3,20.7,39.9*,59.8*,
Nc1ccc2c(c1)C(=O)C(=O)c1ccccc1-2,92.2*,33.4,73.2*,13.8,93.8*,15.1,91.9*,68.8*,tim10 confirm=98.8*
CCCc1ccc(C(C)NC(=S)NCc2ccc(F)cc2)cc1 (stereo not given),31.4,22.2,9.5,-28.9,22.8,18.0,/,/,
Cc1cccc(-n2c(-c3csc4ccccc34)n[nH]c2=S)c1,45.1*,16.6,50.6*,-19.5,37.7,15.4,29.6,42.9*,
Cc1occc1C(=O)N(C)Cc1nc(-c2ccccc2)no1,-12.0,29.5,-1.9,-25.9,-0.6,12.7,/,/,
NC(=O)NC(CC(=O)Nc1cccnc1)c1cccc(Br)c1 (stereo not given),-2.1,10.2,10.8,-12.8,-10.1,5.8,/,/,
O=C(ONC1=NCCCCC1)c1ccc([N+](=O)[O-])cc1,51.6*,-2.0,86.2*,3.5,83.2*,-22.6,34.2*,65.5*,tim10 confirm=84.2*
SMILES,tim10-1 inh,NALP3 yeast inh,tim23-1 inh,PfHsp90 yeast 2,TIM10 inh,NALP1 inh,tim10-1 confirm,tim23-1 confirm,others
COc1cc(CC(=O)Nc2nc(-c3ccccc3)c(C(C)=O)s2)cc(OC)c1OC,2.0,20.9,6.6,-39.2,17.2,-27.8,/,/,
CCCN(CC(=O)Nc1ccccc1C)C(=O)C1CCN(S(=O)(=O)c2ccccc2C(F)(F)F)CC1,20.9,4.3,13.0,/,9.2,/,/,/,
O=Nc1c(-c2ccccc2)cc2ccccn12,49.8*,31.6,66.2*,-40.9,49.4*,38.4*,43.1*,63.5*,tim10 confirm=29.1*
Cn1c(=O)c(C(=O)c2ccccc2)nc2ccccc21,5.4,9.4,10.5,/,-1.4,7.2,/,/,
CCCCNC(=O)C(C#N)c1nc2ccccc2nc1N1CCN(Cc2ccc3c(c2)OCO3)CC1 (stereo not given),/,/,/,7.7,/,/,/,/,
N/C(Cc1cccc2ccccc12)=N\OC(=O)c1ccccc1F,55.5*,12.4,66.8*,-2.8,61.0*,17.3,49.5*,75.6*,tim10 confirm=71.3*
COc1cc2c(cc1OC)C(c1cc(OC)c(OC)c(OC)c1)C1(O)C(=O)OCC1(O)C2 (stereo not given),/,/,/,3.0,/,/,/,/,
S=c1[nH]nc(-c2ccccc2)n1/N=C/C=C/c1ccco1,36.7,6.5,36.4,-4.0,15.5,12.8,/,/,
COCCn1c(C23CC4CC(CC(C4)C2)C3)n[nH]c1=S,29.7,22.5,27.2,-9.0,26.2,2.4,/,/,
Clc1ccc(CSc2nccn2Cc2ccccc2)cc1,47.9*,37.5,50.5*,/,60.1*,13.5,43.9*,53.6*,tim10 confirm=44.2*
Cc1cc(C(F)(F)F)n2nc(C(=O)O)c(Cl)c2n1,-15.6,8.7,-0.1,7.5,2.0,-5.6,/,/,
